Source: PubChem BioAssay (Tox21)
Records with an inconclusive call do not appear. A call without a number means that no potency is given here. The source made the active and inactive calls. Calls follow the shape of the full dose curve.

Assay: p53 small molecule agonists, cell-based qHTS assay with human liver microsomes (AID 1963577);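 also: p53 response element beta-lactamase reporter cells with liver microsomes plus NADPH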
Conditions: HCT-116 p53RE-bla with human liver microsomes, ratio, 16 h; series mostly up to 66 µM
From the text: National Center for Advancing Translational Sciences [NCATS]
Division of Preclinical Innovation [DPI]
U.S. Environmental Protection Agency [EPA]
National Institutes of Environmental Health Sciences [NIEHS]
National Toxicology Program [NTP]
U.S. Food and Drug Administration [FDA]
p53, a tumor suppressor protein, is activated following cellular insult, including DNA damage and other cellular stresses. The activation of p53 regulates cell fate by inducing DNA repair, cell cycle arrest, apoptosis, or cellular senescence. The activation of p53, therefore, is a good indicator of DNA damage and other cellular stresses. […] The activation of the reporter gene under culture conditions can be detected by fluorescence intensity.
Tox21 Assay Protocol Summary:
The p53RE-bla cells were dispensed at 4,000cells/3ul/well in 1536-well black-clear bottom plates. After the assay plates were incubated at 37 C, 5% CO2 incubator for 5 hours, 23 nL of compounds dissolved in DMSO, positive controls or DMSO only was transferred to the assay plate. Following compound addition, 3 uL of human liver microsomes (XenoTech, Kansas City, KS) at final concentration of 0.5 mg/mL and 1uL of Beta-Nicotinamide adenine dinucleotide 2-phosphate (NADPH) at final concentration of 0.5 mg/mL were transferred to the assay plate. The plates were incubated at 37 C for 16 hours. 1 uL of LiveBLAzer detection mixture was added to each well and the plates were incubated at room temperature in the dark for 2 h.

Compound	Potency	activation
Cc1cc(OI)c(C(C)C)cc1-c1cc(C(C)C)c(OI)cc1C	inactive	–
CCc1nccnc1C	inactive	–
CC/C=C\CCOC(=O)c1ccccc1O	inactive	–
CN(C)CCc1c[nH]c2ccc(C[C@H]3COC(=O)N3)cc12	inactive	–
Clc1cc(Cl)cc(Cl)c1	inactive	–
CC(=O)C1C(=O)C=C(C)OC1=O (stereo not given)	inactive	–
COc1ccccc1N1CCN(CC(O)COc2cc(OC)c(OC)c(OC)c2)CC1 (stereo not given)	inactive	–
S=C1NC=NC2N=CNC12 (stereo not given)	inactive	–
NS(=O)(=O)c1cc(C(=O)NN2C[C@H]3[C@H]4CCC(C4)[C@H]3C2)ccc1Cl	inactive	–
CCCC(C)C=O (stereo not given)	inactive	–
CCNC(=O)C(C)OC(=O)Nc1ccccc1 (stereo not given)	inactive	–
C/C(=C(\CCOP(=O)(O)O)SC(=O)c1ccccc1)N(C=O)Cc1cnc(C)nc1N	–	-1.03% [at 5.99 µM] (inactive)
CC(CNC1CCCCC1)OC(=O)c1ccccc1 (stereo not given)	inactive	–
CC(C)c1ccc(C(=O)N=C(N)N)cc1S(C)(=O)=O	inactive	–
CCCCc1ccc(N)cc1	inactive	–
O=C(C(Cl)Cl)N1CCOC12CCCCC2	inactive	–
CN1CCN(c2cc3c(cc2F)c(=O)c(C(=O)O)cn3-c2ccc(F)cc2)CC1	inactive	–
O=C(O)Cc1c(Cl)ccc(Cl)c1Cl	inactive	–
CC(C)(C)c1ccccc1	inactive	–
O=C(O)c1cc(C(=O)O)c(C(=O)O)cc1C(=O)O	inactive	–

Compound	Potency	activation
COc1ccc2nc(NC(=O)Nc3ccccc3)sc2c1	inactive	–
Cc1nc2ccccc2n1Cc1ccc(Cl)cc1	inactive	–
CC/C=C\CCCCO	inactive	–
CC1(C)S[C@@H]2[C@H](NC(=O)C(C(=O)O)c3ccccc3)C(=O)N2[C@H]1C(=O)O (stereo not given in full)	inactive	–
CNC(=O)CN(CCN(CCN(CC(=O)[O-])CC(=O)NC)CC(=O)[O-])CC(=O)[O-].O.[Gd+3]	inactive	–
CN(C(=O)CCCOc1ccc2[nH]c(=O)ccc2c1)C1CCCCC1	inactive	–
CCCCCc1ccc(N)cc1	inactive	–
C=CS(=O)(=O)O	inactive	–
c1ccc(SSc2ccccc2)cc1	inactive	–
Cc1cccc(C(=O)O)c1[N+](=O)[O-]	inactive	–
Cc1ccnc2ccccc12	inactive	–
Clc1nnc(Cl)c2ccccc12	inactive	–
O=C(O)Cn1c(C(=O)Nc2nc(-c3ccccc3Cl)cs2)cc2ccccc21	inactive	–
C=CC(=O)OCC(CO)(COCC(COC(=O)C=C)(COC(=O)C=C)COC(=O)C=C)COC(=O)C=C	inactive	–
C=CC(C)C#N (stereo not given)	inactive	–
OCC(F)(F)F	inactive	–
CCCCC/C=C/CC1CC(=O)OC1=O (stereo not given)	inactive	–
CCCCCCCCCCCCCCCCOP(=O)([O-])OCC[N+](C)(C)C	inactive	–
O=c1[nH]cnc2ccccc12	inactive	–
O=C(OCCCCCOC(=O)c1ccccc1)c1ccccc1	inactive	–
